An excerpt weighted towards active compounds, which were near 5.4% of everything screened.
FXN GAA850 act – FXN promoter activators, primary screen, cell-based, luciferase luminescence, HEK293 lucGAA850; HEK293 lucGAA850 FXN promoter luciferase reporter, 24 h; percent of 10 µM SAHA response; activation, % at 6 µM; 360,000 compounds, 0.56% hits; AID 540364, 2011;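 active means activation above the average of all compounds screened plus 3 SD, cutoff fixed separately per campaign, cut at about 7.5% in these data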;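 further: 0% = DMSO wells and 100% = 10 µM SAHA wells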
HSF1 activator – HSF-1 activators, primary screen, NIH3T3-HGL cells, MG132 stress, luminescence, single point | 300,000 compounds, 1.7% hits | NIH3T3-HGL HSF-1 luciferase reporter, 8 h; 100% = twice DMSO control signal | activation, % at 9 µM;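 active means mean replicate activation of at least 50% with a set share of replicates each reaching 50%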;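 further: 0% = median of the neutral control wells and 100% = twice that signal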
DAX1 inh – DAX1 (NR0B1) inhibitors, primary screen, cell-based, HEK293, Gal4-DAX1, luciferase luminescence; 340,000 compounds, 0.99% hits; inhibition, % at 6.75 µM; HEK293 Gal4-DAX1 luciferase reporter; Nuclear receptor subfamily 0 group B member 1 (Homo sapiens), P51843;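 active means inhibition above the mean over all tested compounds plus 3 SD, cut at about 4.2% in these data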;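 further: 0% = DAX1-transfected cells with DMSO and 100% = empty-vector control cells with DMSO; inhibition shows as a rise in luminescence from relieved DAX1 repression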
AHR act – AHR activators, primary screen, cell-based, luminescence, luciferase reporter, human. Aryl hydrocarbon receptor (Homo sapiens), P35869. AHR-responsive luciferase reporter cells. activation, % at 5 µM. 320,000 compounds, 2.5% hits; in the data active means activation above about 47%;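 further: 0% = vehicle wells and 100% = reference agonist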
Target sequence (P35869 whole entry, looked up): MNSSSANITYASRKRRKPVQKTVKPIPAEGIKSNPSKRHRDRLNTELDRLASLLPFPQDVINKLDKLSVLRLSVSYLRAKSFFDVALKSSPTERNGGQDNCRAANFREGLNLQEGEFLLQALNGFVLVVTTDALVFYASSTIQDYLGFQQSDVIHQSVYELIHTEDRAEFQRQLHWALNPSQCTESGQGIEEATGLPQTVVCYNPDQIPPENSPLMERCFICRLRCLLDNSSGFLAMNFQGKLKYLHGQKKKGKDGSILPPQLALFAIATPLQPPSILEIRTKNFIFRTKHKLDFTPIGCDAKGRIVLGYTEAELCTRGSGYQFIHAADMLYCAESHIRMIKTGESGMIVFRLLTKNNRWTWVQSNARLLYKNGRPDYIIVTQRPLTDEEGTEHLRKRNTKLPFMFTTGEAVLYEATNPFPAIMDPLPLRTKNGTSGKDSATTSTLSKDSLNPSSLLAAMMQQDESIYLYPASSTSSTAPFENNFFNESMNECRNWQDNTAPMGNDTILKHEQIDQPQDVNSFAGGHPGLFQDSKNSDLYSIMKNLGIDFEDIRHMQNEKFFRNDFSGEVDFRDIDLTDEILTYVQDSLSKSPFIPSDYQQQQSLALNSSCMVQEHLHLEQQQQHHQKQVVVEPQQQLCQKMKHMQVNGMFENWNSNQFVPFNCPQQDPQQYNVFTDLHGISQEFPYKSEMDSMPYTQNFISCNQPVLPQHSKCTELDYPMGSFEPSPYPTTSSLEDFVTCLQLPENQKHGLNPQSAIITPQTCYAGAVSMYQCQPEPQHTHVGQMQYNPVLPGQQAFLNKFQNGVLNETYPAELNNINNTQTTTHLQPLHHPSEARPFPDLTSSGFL
HSF1 inhib – HSF1 inhibitors in luciferase reporter cells, primary screen, cell-based, NIH3T3, luminescence. NIH3T3-HGL HSE-luciferase, MG132-induced, luminescence 8 h; active compounds read low. activity change, negative = inhibition, % at 7.5 µM (by protocol). 300,000 compounds, 0.77% hits. AID 2098, 2009;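 active means more than half of replicate wells show activity change below -50%, luminescence cut by over half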;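 further: luciferase reports HSF-1 transcriptional activity via heat shock element; 0% = median of DMSO wells and -100% = zero luminescence signal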
* hit, by the source's call; ? = inconclusive; · = not tested or not shown.

SMILES	FXN GAA850 act	HSF1 activator	DAX1 inh	AHR act	HSF1 inhib
N/C(=N\OC(=O)c1ccc(Cl)cc1Cl)c1ccncc1	6	?	-1	1	20
NC(=O)C1CC(=O)N(c2ccc(OCc3ccc(F)cc3)cc2)C1 (centres undefined)	5	25	4.7*	4	10
CC(C)CC(=O)NC(=S)Nc1ccc(S(=O)(=O)Nc2nccs2)cc1	1	-6	-1	2	-2
COc1ccc(C2Nc3ccccc3C(=O)N2c2ccccc2)cc1CN1CCOCC1 (centres undefined)	4	11	6.1*	1	-2
CC12CCC3C(CCC4CC(O)CCC43C)C1CC(O)C2 (centres undefined)	1	·	-2	·	·
O=C(N/N=C/c1cc2c(cc1Br)OCO2)c1c[nH]c2ccccc12	4	33	5.4*	14	16
CCOC(=O)c1ccc(N=c2sc(C(=O)OC)cc(=O)n2-c2ccc(C(=O)OCC)cc2)cc1	4	105*	1	0	69
O=C(O)c1ccc2c(c1)S(=O)(=O)c1cc(N3CCN(c4cnccn4)CC3)ccc1C2=O	0	·	0	·	·
CC(=O)COc1ccccc1OC(=O)c1ccco1	-2	-62	-1	-1	-51*
COc1ccc(S(=O)(=O)n2nc(C)cc2C)cc1OC	1	17	-1	2	3
Cc1ccc(-c2cn3c(n2)SCC3)cc1	5	3	3	-4	14
CCOc1ccc(-c2nnc3ccc(SCC(=O)N4CCCCC4)nn23)cc1	0	3	0	6	-3
Cc1ccc(-n2cc(CN3CCN(Cc4nccn4C)CC3)c(-c3ccc(F)cc3)n2)cc1	0	55*	-1	-3	32
O=C(OCC(=O)N1CCOCC1)c1cncc(Br)c1	1	·	0	·	·
O=c1ccn(-c2cccc(C(F)(F)F)c2)nc1-c1ccn(-c2cccc(Cl)c2)n1	11*	10	1	0	0
COc1ccccc1N1C[C@@H]2C[C@@H](c3ccco3)N3CCC[C@@]23C1=O	-2	4	4.9*	-1	7
CCN(CC)CCCNC(=O)CN1N=C(c2ccc(OC)cc2)CCC1=O	-2	-1	-1	2	0
COc1ccc(/C=C(\C#N)C(=O)OCCNC(=O)c2ccncc2)cc1	2	19	-2	-1	-3
OCCCNc1cc(-c2ccnc(Nc3cccc(Cl)c3)n2)ccn1	-14	-66	-6	18	-58*
COc1ccc2oc(=O)c(-c3nc4ccccc4o3)cc2c1	6	1	2	22	3
COc1cccc(-n2cc3c(=O)n(C)c(=O)n(C)c3c2)c1	5	44	0	59*	33
CC1C(=O)N2CCCc3cc(NS(=O)(=O)c4ccccc4)cc1c32 (centres undefined)	-1	9	1	3	-3
COc1ccc2c(c1)c(=O)oc1cc(O)ccc12	0	1	4.7*	-1	2
COc1cc(NC(=O)c2cc3cccc(OC)c3o2)cc(C(=O)Nc2cccc(C(F)(F)F)c2)c1	-7	-74	0	73*	-67*
O=C(Nc1ccc(Br)cn1)c1ccc2ccccc2c1	1	?	2	48*	18
SMILES	FXN GAA850 act	HSF1 activator	DAX1 inh	AHR act	HSF1 inhib
Cc1c(C(=O)Nc2nc3ccccc3[nH]2)cccc1[N+](=O)[O-]	4	19	2	60*	10
O=C(Nc1ccc(F)cc1)c1nc[nH]c1C(=O)O	-2	-3	4.3*	0	-4
COc1ccccc1C1C=C(c2ccc(C)cc2)Nc2nnnn21 (centres undefined)	2	-6	0	54*	-1
Cn1c(=O)n(CCc2ccccc2)c(=O)c2c1nc1n2CCCN1CCc1ccccc1	-4	-8	-3	83*	7
O=C(CSc1ccccc1)Nc1ccc(N2CCN(c3ccccc3)CC2)c(F)c1	-1	55*	0	-2	28
CCn1c2ccccc2c2cc(NC(=O)COC(=O)c3cc(Cl)c(N)cc3OC)ccc21	1	3	-2	73*	1
CNC(=O)NC(=S)NC(=O)c1ccccc1Cl	2	-80	0	-1	-76*
COc1ccc(-c2oc3cccnc3c2/C=C/c2ccc(OC)c(OC)c2)cc1	2	5	0	47*	24
O=C(CCCNC(=O)c1ccc(Cl)cc1)Nc1ccc(Br)cc1	4	5	-1	71*	13
Cc1cc(C)n(-c2nc(NCCO)c3c4c(sc3n2)CCCC4)n1	0	6	0	47*	-3
Cc1cccc(/C=N\NC(=O)c2ccccc2-n2cccc2)c1	1	24	0	34	7
COc1cc2c(cc1OC)CN(CC(=O)Nc1cccc(C(F)(F)F)c1)CC2	-2	-11	-1	0	-8
Cc1c(NC(=O)C(C)Sc2nc(N)cc(=O)[nH]2)c(=O)n(-c2ccccc2)n1C (centres undefined)	0	·	1	-1	·
COc1ccc(-c2nnc(SCC(=O)NC3CC3)o2)cc1	2	·	1	3	·
Clc1ccc(/C=N/NC2=Nc3cccc4cccc2c34)cc1	5	34	4	27	10
Cc1ccc(SCC(=O)NNC(=O)c2cncc(Br)c2)cc1	-2	·	5.9*	4	·
Cc1ccc(S(=O)(=O)N/N=c2\oc3ccccc3cc2C(=O)Nc2cccc(C)c2)cc1	·	58*	·	0	37
Cc1ccc(S(=O)(=O)N2CC(C)C(=O)CC2C)cc1 (centres undefined)	2	-1	0	-3	0
CO/N=C/NC(=O)c1ccc([N+](=O)[O-])c(CS(=O)(=O)c2ccc(Cl)cc2)c1	0	-28	0	-3	-2
COC(=O)c1ccc(COn2nnc3ccccc32)cc1	6	59*	0	25	41
COn1c(=O)c(-c2ccc(Cl)cc2)[n+]([O-])c2ccccc21	-1	-20	2	72*	-4
CCCCCC(=O)N1C[C@@H](O)[C@H](n2cc(C3CC3)nn2)C[C@@H]1c1ccc(Cl)cc1	-2	·	4.6*	·	·
CC1(C)C=Cc2cc3ccc(=O)oc3cc2O1	-1	14	6.7*	0	7
Cc1c(OCC(=O)OC(C)(C)C)ccc2c3c(c(=O)oc12)CCC3	2	11	0	-11	5
CN(C)c1cccc(C(=O)NNC(=O)CN2C(=O)C3CC=CCC3C2=O)c1 (centres undefined)	3	·	5.7*	8	·
COc1c(/C=N/Nc2nc(N3CCCCC3)nc(N3CCCCC3)n2)cccc1[N+](=O)[O-]	4	-15	-1	1	-15
CC(NCc1ccc(-c2ccccc2)cc1)C(O)c1ccccc1 (centres undefined)	-2	-6	0	1	-5
COc1cccc(NC(=O)Cn2c(=O)n(CCC(=O)NC3CCN(Cc4ccccc4)CC3)c(=O)c3ccccc32)c1	1	-2	-1	0	1
